Compound activity as filed in PubChem BioAssay.
Tg IFNy HTS: T. gondii growth inhibition under IFN-gamma; activity change, negative = inhibition, % (no concentration beside the values); Toxoplasma gondii growth in IFN-gamma-treated host cells; hits give low values; 69,000 compounds, 3.8% hits; in the data active means activity change below about -70%, passing the limit was not always enough;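 further: host cells are HeLa cells infected with Toxoplasma gondii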
Numbers stand for hits; - = inactive; ! = not active in a repeat. The sample as a whole holds a higher share of hits than the screen did.

SMILES	Tg IFNy HTS
CCOC(=O)c1cnc(-c2cccs2)nc1Sc1ccc(Cl)cc1	-
Cc1ccc2ccc3ccc(C)nc3c2n1	-76
COC(=O)c1ccc(CSc2ccccc2N)o1	-
CCOC(=O)Cn1nnc(-c2cccs2)n1	-
O=C(C1CC2(CCNCC2)CN1)N(CCN1CCOCC1)Cc1ccco1 (centres undefined)	-
C[C@]12CCC(=O)C=C1CCC1C2C(=O)C[C@@]2(C)C1CC[C@]2(O)C(=O)CO (some centres undefined)	-
O=C(CC1=CCNCC1)N1CCC(c2n[nH]c(=O)n2-c2ccccc2)CC1	-73
CC(C)(C)NC(=O)CCN1CCOCC1	-
COc1cc(C(=O)N2CCOC(c3cc4cc(F)ccc4cn3)C2)nc(OC)n1 (centres undefined)	-
O=C(COc1ccc2c(c1)OCO2)N1CCN(C(=O)c2ccco2)CC1	-
COc1ccc(C)cc1S(=O)(=O)NCCc1csc(-c2ccc(Cl)cc2)n1	-
Cc1ccc(F)cc1-n1c(C2CC2)n[nH]c1=O	-
CN(C)C(=O)N1CCO[C@@H]2[C@H]1CC[C@H]2OCC1CCOCC1	-72
O=C(O)C1CC(N2CCCC2)CCN1C(=O)c1ccc2c(c1)OCO2 (centres undefined)	-
COc1ncccc1NC(=O)c1cc(-c2cnc(N3CCCC3)nc2)cn1CC1CC1	-
CC(C(=O)Nc1ccc(-c2cccc(F)c2)cc1)n1ccnc1 (centres undefined)	-
CCn1c(-c2cc(NC(=O)c3cncc(Br)c3)n[nH]2)cc2cc(OC)ccc21	-
Cc1ccc(CN2CCCC3(CCN(C(=O)C4CC4)CC3)C2)cc1	-
COc1ccc(-c2nc(C)ncc2C)cc1Cl	-
CC(=O)N1C[C@@H]2C3(CCN(S(=O)(=O)C4CC4)CC3)CC[C@]2(C(=O)N2CCCC2)C1	-
CC(C)NC(=O)Nc1ccc2c(c1)C(=O)N([C@@H](C)CO)C[C@@H](C)[C@@H](CN(C)C(=O)C1CCCCC1)OCCCC[C@H](C)O2	-
COc1cccc(NC(=O)C2Cn3ccnc3C3(CCN(C(=O)C4CCC4)CC3)O2)c1 (centres undefined)	-
CCOc1ccc(CCNC(=O)c2nc(N3CCC(C)CC3)c3ccccc3n2)cc1OCC	-98.3
CCCN1CCN(c2ncnc3sc(C(=O)NCCc4c[nH]c5ccc(Cl)cc45)c(C)c23)CC1	-85
CC(C)(C)C(=O)Nc1cc(C(F)(F)F)ccc1N1CCC(C(F)(F)F)CC1	-97
SMILES	Tg IFNy HTS
CNC(=O)c1ccc(-c2nc(CN3CCN(C(=O)Nc4ccc(F)cc4F)CC3)c(C)o2)cc1	-
CC(=O)c1ccc(-c2cccs2)s1	-
CCCCOc1ccc(-c2nnc(-c3cccs3)n2-c2ccccc2)cc1	-80
O=C(CCc1cccs1)CSCC(=O)NCc1cccs1	-
Nc1c(-c2nnc(-c3ccccc3)o2)sc2nc(-c3ccccc3)cc(-c3ccccc3)c12	-87
c1ccc(C2CN(c3ncnc4c3CCNC4)CCO2)cc1 (centres undefined)	-
Cc1csc(-c2csc(S(=O)(=O)N3CCC(Cc4ccccc4)CC3)c2)n1	-
CN(C)C(=O)N1C[C@@H]2COC[C@]2(COCC2CCOCC2)C1	-
CN(C)C(=O)CNC(=O)c1ccc2onc(-c3coc(C4CC4)n3)c2c1	-
CCC1=NOC(CNCc2nc(-c3ccco3)no2)C1 (centres undefined)	-
CN(C)CCNC(=O)c1cc(-c2cnc(-c3cccc(F)c3)nc2)cn1C	-95
CN(C)C(CNC(=O)c1ccc(-n2cnnc2)cc1)c1cccc(Cl)c1 (centres undefined)	-
O=C1OCC2(CCN(c3nccc(C4CCCC4)n3)CC2)O1	-
O=C(CSc1nc2[nH]c(=O)cc(O)c2s1)Nc1ccc(Cl)c(C(F)(F)F)c1	-
CC(C)(C)c1ccc(C(=O)/C=c2\[nH]c(=O)/c(=C\c3cccs3)s2)cc1	-102
CN(/C=C/C=C1/C(c2ccccc2)=C(c2ccccc2)c2ccccc21)c1ccccc1	-
Cc1ccc2c(c1C)-n1cccc1C1(CCN(C(=O)c3ccc(Br)o3)CC1)N2	-
C=CC(=O)N1CCO[C@H]2[C@H]1CC[C@H]2OCc1csc(C)n1	-
CN(CCC1CCOCC1)C(=O)CCC(=O)NC1CCCCCCC1	-
C[C@H]1CN([C@@H](C)CO)C(=O)CCCn2nncc2CO[C@@H]1CN(C)C(=O)Nc1ccccc1C(F)(F)F	-96
O=C(Nc1ccccc1Cl)c1c(O)c2ccccc2[nH]c1=O	-
COc1ccc(CNc2nc(-c3nnc(-c4ccccc4)o3)nc3ccccc23)cc1	-
Cc1ccc(-n2c(SCc3nc(-c4ccccc4C)oc3C)nc3c(=O)[nH]cnc32)cc1	-
c1cncc(COC2CCN(Cc3cnc(-c4cccs4)nc3)CC2)c1	-
CCCn1cc(NC(=O)c2cccc(CN3CC[C@H](O)C3)c2)nn1	-
CCN1c2cc(C)ccc2-n2cccc2C12CCN(S(=O)(=O)c1ccccc1)CC2	-78.7
